Compound activity: PubChem, several laboratories
In the library only some 0.2% were active in any assay of this set; here they are far more common.
Bcl-2 Bim block = inhibitors of Bim-Bcl-2 binding, primary screen, biochemical, multiplexed, human Bcl-2 family. inhibition, % at 10 µM. hit rate 0.06% among 190,000. Bead-based flow cytometry, Bim peptide-Bcl-2 binding. Apoptosis regulator Bcl-2 (Homo sapiens), P10415; in the data active = inhibition above about 40%;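 also: 0% = no compound wells with probe peptide and 100% = reference peptide inhibitor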
Bcl-XL Bim block = inhibitors of Bim-Bcl-XL binding, primary screen, biochemical, multiplexed, bead flow cytometry, human Bcl-XL | inhibition, % at 10 µM | hit rate 0.04% among 190,000 | Bcl-2-like protein 1 (Homo sapiens), Q07817 | Bim peptide-Bcl-XL binding, fluorescence
Pf gametocyte = late stage P. falciparum gametocyte viability inhibitors, primary screen, ATP luminescence, HTS | P. falciparum stage V gametocytes, 24 h | inhibition, % at 10.9 µM | hit rate 0.065% among 150,000;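 active = inhibition above the mean plus 3 SD of compounds within the control limits, set per campaign, cut at about 38% in these data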;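 also: 0% = DMSO wells and 100% = medium only without gametocytes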
Bcl-W Bim block = inhibitors of Bim binding to Bcl-W, primary screen, biochemical, multiplexed, bead-based flow cytometry; inhibition, % at 10 µM; hit rate 0.02% among 190,000; AID 952, 2007; Bcl-2-like protein 2 (Homo sapiens), Q92843; Bim peptide-Bcl-W binding;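 also: 0% = bound tracer without compound and 100% = peptide blocker; higher means less fluorescent Bim peptide bound to Bcl-W beads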
Target sequence (Q92843 whole entry, looked up): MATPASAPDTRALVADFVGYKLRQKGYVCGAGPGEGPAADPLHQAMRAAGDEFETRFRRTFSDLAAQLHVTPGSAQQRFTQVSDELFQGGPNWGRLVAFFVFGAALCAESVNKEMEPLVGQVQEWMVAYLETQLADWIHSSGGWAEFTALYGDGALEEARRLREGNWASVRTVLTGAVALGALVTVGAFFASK
Bim-Bfl-1 = inhibitors of Bim binding to Bfl-1, primary screen, biochemical, multiplexed, bead-based flow cytometry; Bim-Bfl-1 binding inhibition; inhibition, % at 10 µM; hit rate 0.12% among 190,000; AID 1008, 2008;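 also: 0% = wells without compound plus tracer and 100% = blocker peptide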
Bcl-B Bim block = inhibitors of Bim-Bcl-B binding, primary screen, biochemical, multiplexed, human Bcl-2 family | inhibition, % at 10 µM | bead-based flow cytometry, Bim peptide-Bcl-B binding | Bcl-2-like protein 10 (Homo sapiens), Q9HD36 | hit rate 0.073% among 190,000;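 also: 0% = tracer peptide without compound and 100% = reference inhibitor peptide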
Target sequence (Q9HD36 whole entry, looked up): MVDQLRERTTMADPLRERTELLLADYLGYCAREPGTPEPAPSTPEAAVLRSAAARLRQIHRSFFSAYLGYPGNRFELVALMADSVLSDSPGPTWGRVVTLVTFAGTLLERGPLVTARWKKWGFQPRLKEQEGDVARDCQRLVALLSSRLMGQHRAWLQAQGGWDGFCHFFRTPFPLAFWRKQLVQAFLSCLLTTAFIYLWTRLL
An asterisk follows results filed as active; . = no result given. Rule as the data show it, unless noted: active = inhibition above about 40%.

SMILES	Bcl-2 Bim block	Bcl-XL Bim block	Pf gametocyte	Bcl-W Bim block	Bim-Bfl-1	Bcl-B Bim block
Cn1c(=O)[nH]c(=O)c2c1nc(SCC(O)CCl)n2Cc1ccccc1 (configuration not stated)	.	.	-11	.	.	.
COC(=O)c1ccc(S(=O)(=O)NCCSc2nnc3c4ccccc4n(C)c3n2)cc1	-12	-3	.	2	-12	-8
COCCCn1c(O)c(/C=C2\N=C(C#N)C(=Nc3ccc(C)cc3)O2)sc1=S	.	.	21	.	.	.
O=S1(=O)N=C(N(CCO)/N=C/c2ccncc2)c2ccccc21	12	40*	10	30	7	23
CC(=O)N1CCN(c2ccccc2NC(=O)Cc2ccc(Cl)cc2)CC1	-2	-1	-5	-4	-3	-6
CCCc1ccc(-c2cc(C(=O)NN3CCOCC3)c3ccccc3n2)cc1	0	-1	1	-3	-1	-5
COC(=O)Cc1cc(=O)[nH]c(Nc2nc3ccccc3o2)n1	-5	4	.	13	64*	-2
Cc1ccc(-c2nc3c(c(=O)[nH]c(=O)n3Cc3ccccc3)n2C)o1	8	2	-2	9	40*	-4
COc1cccc(=O)c2c(C)n(C)c(C)c12	0	0	39*	8	-2	2
O=C(CSc1nnc(-c2ccncc2)o1)NC1CCCCC1	-2	0	14	-1	-3	0
COc1ccc(NC(=O)CCC(=O)Nc2nnc(C(F)(F)F)s2)c(OC)c1	1	-3	.	-2	-3	0
Cc1ccc(-n2ccc(=O)c(-c3ccnc(SCc4cccc(Cl)c4)n3)n2)cc1	79*	12	.	15	56*	74*
COC(=O)CNC(=O)/C=C/c1ccc(OC)cc1	-1	-5	.	1	-7	-4
Cc1ccc(-c2csc3nc[nH]c(=S)c23)cc1	1	-11	51*	-4	0	-12
CN(CCCOc1ccccc1Br)Cc1ccccc1	91*	102*	-10	98*	99*	108*
COCCN=c1scc(-c2cccs2)n1/N=C/c1ccc(O)c(O)c1O	21	6	25	21	40*	0
CC1C=CCC2C(=O)N(c3ccc(OC(=O)c4cccs4)cc3)C(=O)C12 (configuration not stated)	79*	3	22	-6	55*	70*
Cc1ccc(-c2cc(-c3ccccc3)c(C#N)c(N)n2)o1	4	0	.	6	42*	2
COc1ccc(-n2cnnc2SCC(=O)NC2CCS(=O)(=O)C2)cc1 (configuration not stated)	-5	-4	.	-3	-2	-9
COc1cc(OC)cc(-c2cc3nc(C)c(CCC(=O)NCc4ccccc4)c(C)n3n2)c1	.	.	39*	.	.	.
COc1cccc2sc(Nc3nc(-c4ccncc4)cs3)nc12	-4	0	50*	1	-6	0
O=C1NC(=S)S/C1=C/c1ccc(N2CCOCC2)o1	34	18	.	36	53*	11
CCN(CC)c1ccc2c(c1)CCCN2	41*	15	.	49*	62*	28
CCC(C)Sc1nc2c(c(=O)[nH]c(=O)n2C)n1CCc1ccccc1 (configuration not stated)	-1	-2	3	1	-7	-3
N/C(Cc1ccc(Cl)c(Cl)c1)=N\OC(=O)c1cccs1	29	8	-12	15	14	41*
SMILES	Bcl-2 Bim block	Bcl-XL Bim block	Pf gametocyte	Bcl-W Bim block	Bim-Bfl-1	Bcl-B Bim block
Clc1ccc2c(N/N=C/c3ccccc3Br)ccnc2c1	28	-4	-2	16	43*	33
COc1ccc(/C=N/n2cc(-c3ccccc3)nc2N)cc1	84*	19	.	12	65*	84*
CC(CC12CC3CC(CC(C3)C1)C2)NCc1ccccc1O (configuration not stated)	.	.	19	.	.	.
CCOC(=O)Cc1cc(=O)[nH]c(Nc2nc3ccccc3o2)n1	-3	-1	.	-1	-6	-3
Cc1sc(NC(=O)Cn2cnnn2)nc1-c1ccc(Cl)cc1	84*	20	17	7	53*	67*
Cc1ccc(-c2ccc(/C=C3\SC(N4CCOCC4)=NC3=O)o2)cc1	17	11	-6	17	41*	2
O=C1Cc2ccccc2C(=O)N1OCc1ccc(Cl)cc1	0	-4	41*	0	-5	-2
COc1ccc(OC(=O)c2ccncc2)cc1	0	1	.	-2	-12	-7
Cc1ccc(-c2c3c([nH]c(=S)c2C#N)CCCC3)o1	11	5	-17	20	41*	-5
O=S(=O)(Nc1ccccn1)c1ccc(Cl)c2ccccc12	0	0	7	1	-4	-3
O=C(Nc1ccccc1)c1ccc2nc(-c3ccco3)c(-c3ccco3)nc2c1	15	8	-3	27	45*	5
O=C(Cn1c(C(F)(F)F)nc2ccccc21)Nc1ccccc1C(=O)O	-3	0	39*	0	-4	-3
O=C(Cc1ccc(Cl)cc1)Nc1ccc(N2CCCC2)cc1	-2	0	-112	0	-11	-5
Cc1ccc(NC(=O)c2nc[nH]c2C(=O)N[C@@H](C)c2ccccc2)cc1	-7	-2	3	1	-4	-5
O=C(NCCCO)c1ccc2nc(-c3ccco3)c(-c3ccco3)nc2c1	22	12	-9	29	52*	3
COc1cc2[nH]c(=S)nc(Nc3ccc(NC(C)=O)cc3)c2cc1OC	21	50*	-5	33	29	31
Clc1ccc2c(N/N=C/c3cccc(Br)c3)ccnc2c1	37	0	-11	13	33	29
Cn1c(CCNC(=O)C2CCCCC2)nc2cc(NC(=O)c3cccs3)ccc21	91*	15	34	8	59*	86*
O=C(NCCO)Nc1ccc2nc(-c3ccco3)c(-c3ccco3)nc2c1	29	13	.	19	43*	8
COc1ccccc1N1CCN(S(=O)(=O)c2ccc3c4c(cccc24)C(=O)N3C)CC1	-12	-9	.	-5	-14	-11
COc1cccc(OC)c1C(=O)Nn1c(C2CCC2)nc2ccccc2c1=O	-3	-1	-11	1	0	0
CCN(CC)S(=O)(=O)c1ccc(Cl)c(NC(=O)COC(=O)c2cccn2C)c1	-3	-2	42*	-2	-5	-3
CCN(CC)c1ccc(CN2CCCCCC2)cc1	0	0	.	-1	-1	-2
COc1ccc(C(=S)N2CCNCC2)cc1	-9	7	.	1	-9	-6
